Assay results reported in paper PMC5540273 (PLoS ONE, 2017).

Legend:
Conditions in all cases: concentration: 1 μM, replicates: in singlicate; n = 1
HUNK = test system: HUNK
ICK = test system: ICK
IGF1R = test system: IGF1R
IKK-alpha = test system: T1, IKK-alpha
T1 construct: gene CHUK

IKK-beta = test system: T2, IKK-beta
T2 construct: gene IKBKB

IKK-epsilon = test system: T3, IKK-epsilon
T3 construct: gene IKBKE

INSRR = test system: INSRR
INSR = test system: INSR
IRAK1 = test system: IRAK1
IRAK3 = test system: IRAK3
IRAK4 = test system: IRAK4
ITK = test system: ITK
[1] = test system: JAK1(JH1domain-catalytic)
[2] = test system: JAK1(JH2domain-pseudokinase)
[3] = test system: JAK2(JH1domain-catalytic)
[4] = test system: JAK3(JH1domain-catalytic)
JNK1 = test system: T4, JNK1
T4 construct: gene MAPK8

JNK2 = test system: T5, JNK2
T5 construct: gene MAPK9

JNK3 = test system: T6, JNK3
T6 construct: gene MAPK10

KIT-autoinhibited = test system: KIT-autoinhibited
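Further: KINOMEscan kinase panel screen.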

SMILES | %Inh (HUNK) | %Inh (ICK) | %Inh (IGF1R) | %Inh (IKK-alpha) | %Inh (IKK-beta) | %Inh (IKK-epsilon) | %Inh (INSRR) | %Inh (INSR) | %Inh (IRAK1) | %Inh (IRAK3) | %Inh (IRAK4) | %Inh (ITK) | %Inh [1] | %Inh [2] | %Inh [3] | %Inh [4] | %Inh (JNK1) | %Inh (JNK2) | %Inh (JNK3) | %Inh (KIT-autoinhibited)
Cc1nnc(-c2ccc3occ(-c4ccc(S(C)=O)cc4)c3c2)[nH]1 (centres unmarked) | 0% | 0% | 0% | 26% | 20% | 0% | 0% | 4% | 0% | 66% | 0% | 13% | 3% | 90.4% | 11% | 22% | 3% | 26% | 45% | 11%
O=C(Nc1ccc2c(c1)OCO2)NC1CCN(c2ccnc(Nc3ccc(F)cc3)n2)C1 (centres unmarked) [GSK1379724] | 12% | 19% | 0% | 25% | 16% | 0% | 0% | 0% | 36% | 0% | 21% | 8% | 18% | 0% | 13% | 0% | 33% | 23% | 24% | 0%
CN(C)CCN(C)C(=O)c1cc(-c2ccncc2)c(-c2ccc(Cl)c(O)c2)o1.Cl.Cl [SB-710397] | 38% | 10% | 7% | 44% | 35% | 34% | 0% | 0% | 56% | 0% | 43% | 13% | 18% | 0% | 49% | 0% | 27% | 29% | 35% | 0%
Nc1ncnc2[nH]c(-c3ccccc3)nc12 [AH5015] | 0% | 0% | 3% | 42% | 55% | 0% | 19% | 0% | 0% | 0% | 52% | 12% | 8% | 34% | 47% | 0% | 9% | 16% | 15% | 14%
CC(C)(C)c1ccc(C(=O)Nc2cn3cc(-c4cccnc4)ccc3n2)cc1 | 0% | 0% | 0% | 21% | 27% | 11% | 7% | 0% | 41% | 30% | 70% | 24% | 0% | 45% | 6% | 2% | 24% | 0% | 5% | 0%
O=C(Nc1ccccc1)Nc1cccc(Oc2ccc3nccn3n2)c1 | 18% | 0% | 0% | 7% | 0% | 0% | 0% | 0% | 9% | 1% | 0% | 2% | 16% | 5% | 7% | 0% | 0% | 0% | 0% | 39%
O=C(Nc1n[nH]c2cc(-c3cccc(F)c3F)ccc12)C1CC1 [SB-733894] | 0% | 22% | 0% | 0% | 5% | 11% | 0% | 41% | 0% | 10% | 0% | 0% | 0% | 67% | 27% | 18% | 32% | 0% | 1% | 6%
Cc1ccc(NC(=O)Nc2cc(C(C)(C)C)nn2-c2ccccc2)cc1 [GSK1014915] | 0% | 23% | 8% | 22% | 20% | 1% | 0% | 13% | 23% | 100% | 23% | 12% | 0% | 0% | 13% | 0% | 45% | 39% | 10% | 0%
Cc1cc(N2Cc3ccccc3C2)nc(Nc2ccc(S(=O)(=O)N3CCOCC3)cc2)n1.Cl [GSK1669917] | 0% | 99.9% | 2% | 0% | 0% | 29% | 0% | 100% | 0% | 0% | 0% | 0% | 11% | 0% | 0% | 0% | 3% | 13% | 1% | 3%
CCn1c(-c2cccnc2O)nc2cnccc21 [SB-736715] | 0% | 0% | 0% | 0% | 0% | 0% | 0% | 0% | 0% | 0% | 0% | 26% | 0% | 0% | 0% | 0% | 0% | 10% | 1% | 18%
Cn1ccc2ncnc(Oc3ccc(NC(=O)Nc4ccccc4)cc3)c21 | 0% | 0% | 0% | 5% | 0% | 17% | 0% | 14% | 7% | 0% | 17% | 0% | 0% | 39% | 2% | 21% | 22% | 0% | 0% | 57%
Cc1cccc(-c2nc(C)cc(Nc3ccncc3)n2)n1 [GSK257997] | 7% | 0% | 5% | 0% | 13% | 12% | 0% | 3% | 0% | 0% | 1% | 12% | 13% | 0% | 0% | 0% | 4% | 43% | 32% | 0%
Cc1c(Cn2ccn3c(=O)cc(N4CCOCC4)nc23)cccc1C(F)(F)F [GSK2289044] | 29% | 0% | 0% | 0% | 0% | 3% | 0% | 0% | 0% | 4% | 0% | 5% | 83% | 0% | 0% | 0% | 3% | 6% | 3% | 0%
CS(=O)(=O)c1ccc(-c2nc3n(c2-c2ccncc2)CCC3)cc1 [SKF-105942] | 27% | 100% | 0% | 0% | 0% | 0% | 0% | 16% | 1% | 0% | 23% | 7% | 6% | 0% | 0% | 0% | 41% | 16% | 0% | 7%
O=C(O)COc1ncnc2cc(-c3ccc4[nH]ncc4c3)sc12 | 18% | 31% | 0% | 28% | 19% | 4% | 19% | 0% | 29% | 38% | 0% | 0% | 0% | 44% | 16% | 46% | 30% | 21% | 15% | 30%
COc1ccc(C2=C(Nc3cccc(C(=O)O)c3)C(=O)NC2=O)cc1 [SB-390765] | 19% | 29% | 0% | 16% | 23% | 3% | 4% | 13% | 28% | 0% | 0% | 0% | 0% | 18% | 12% | 0% | 41% | 32% | 33% | 14%
C[C@@H]1CCCCN1c1cc(-c2ccc3c(N)n[nH]c3c2)nc(N)n1 [GSK2258759] | 0% | 11% | 4% | 0% | 7% | 43% | 0% | 6% | 4% | 0% | 0% | 0% | 8% | 0% | 0% | 0% | 0% | 10% | 0% | 0%
Cc1cc(NCC(c2ccccc2)c2ccccc2)nc(NCc2ccc(C(F)(F)F)cc2)n1 [GW497681] | 13% | 0% | 27% | 0% | 0% | 26% | 0% | 0% | 23% | 0% | 8% | 0% | 10% | 0% | 0% | 0% | 0% | 0% | 0% | 0%
COc1cc(Nc2nccc(N3CCC(NC(=O)Nc4cc(C)ccc4C)C3)n2)cc(OC)c1OC (centres unmarked) [GSK1379762] | 0% | 22% | 15% | 21% | 17% | 23% | 9% | 0% | 58% | 73% | 16% | 30% | 5% | 0% | 76% | 0% | 24% | 2% | 11% | 0%
